Laboratory results from PubChem BioAssay (NCATS).
Results filed as inconclusive are left out. Unmarked numbers belong to inactive results. Calls of active or inactive are those of the source. The call rests on the fitted dose curve; in most records, active means well fitted inhibition curve with a large enough effect; inconclusive means small, poorly fitted or top-dose-only effect; inactive means flat fitted curve, though single readings scatter.

Test system: CRL-7250
Experiment: Cytotoxic Profiling of Annotated Libraries Using Quantitative High-Throughput Screening (AID 1296008); further: nearly all actives have a fitted effect of over 60% in size
Conditions: Five cell lines viability, CellTiter-Glo ATP luminescence, 48-72 h; max response: hits give low values
Method in brief: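 Cytotoxicity was measured as CellTiter-Glo ATP luminescence, read after 10 min at room temperature. Compound treatment of the cells lasted 48 or 72 hr at 37 degrees Celsius in a qHTS format.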
On the % scale 0 is the no-effect control and ±100 the full control effect; potency means the concentration at half of the fitted maximal effect.

Q: `CC(=O)N1CCN(Cc2ccc([C@H](C)Nc3nccc(N4C(=O)OC[C@@H]4C(C)C)n3)cc2)CC1` was tested. Which Potency did it give?
A: 920 nM (active)

Q: `COc1ccc(N2CCOCC2)c2sc(NC(=O)N3CCC(C)(O)CC3)nc12` was tested. Which max response did it give?
A: 0.434%

Q: For `CC1(C)CC2C=C(C(=O)O)C3COC(=O)C(O)(CO)C23C1` (stereo unspecified), which max response is on record?
A: -19.1%

Q: `N[C@H]1Cc2ccccc2N(O)C1=O` was tested. Which max response did it give?
A: -6.2%

Q: Which max response does the source give for `CC1CCC2C(C(=O)O)=COC(O[C@@H]3O[C@H](CO)[C@@H](O)[C@H](O)[C@H]3O)C12` (stereo partly specified) here?
A: -11.5%

Q: `C=C[C@]1(C)C=C2CCC3C(C)(CCC[C@@]3(C)C(=O)O)C2CC1` (stereo partly specified) was tested. Which outcome did it give?
A: inactive
